# Test results reported in PubChem BioAssay (EPA / NIEHS).
# Several values for one entry are separate records, joined by “and”; a condition that tells them apart may be missing. Identical values can stand only once. Inconclusive results are not listed. A structure can be active in one record and inactive in another. Activity calls are given as the source filed them. The calls were made as follows, unless noted: active = hit-call score of the fitted dose curve at least 0.9, where 1 is the maximum; inactive = score below 0.9.
# Experiments:
# [1] = CCTE_Shafer_MEA_acute_LDH: CCTE's Lactate Dehydrogenase Assay for Cytotoxicity in the Neural Acute Assay, Shafer Lab (AID 2284086; active = hit-call score of the fitted dose curve at least 0.9, where 1 is the maximum;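 also: active means LDH release rises above DMSO vehicle level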)
# Method in brief: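 Cytotoxicity readout: spectrophotometric LDH activity in supernatant of rat primary cortical neurons, post-plating day 13 or 15, sampled after 40 min compound exposure; signal gain relative to DMSO baseline.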
# [2] = CCTE_Shafer_MEA_dev_AB: CCTE's Alamar Blue Assay for Cytotoxicity in the Neural Network Formation Assay, Shafer Lab (AID 2284083; active = hit-call score of the fitted dose curve at least 0.9, where 1 is the maximum;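 also: resazurin reduction fluorescence as viability of cultured neurons; twelve days of exposure from plating with re-dosing on DIV 5 and 9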)
# Method in brief: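 Resazurin fluorescence, relative to DMSO, gauges viability after twelve days of exposure that began at plating of rat cortical neurons (1.5 x 10^5 cells/well, 48-well MEA); treatment renewed with full medium exchange on DIV 5 and 9.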
# [3] = CCTE_Shafer_MEA_dev_mutual_information_norm: CCTE's Neural Network Formation Assay for Mutual Information Normalization, Shafer Lab (AID 2284091);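 as to AC50: mutual information between electrodes summarised as area under curve across four recording days; potency is for a decrease in mutual information relative to DMSO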
# Method in brief: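 Shared information across electrodes, tracked on days 5, 7, 9 and 12 of network development and collapsed as trapezoidal area under the curve. Rat cortical cultures were treated continuously from plating, with treatment renewed at feeds on DIV 5 and 9; DMSO baseline, negative-direction fit.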
# [4] = CCTE_Shafer_MEA_dev_correlation_coefficient_mean: CCTE's Neural Network Formation Assay for Mean Correlation Coefficient, Shafer Lab (AID 2284093);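 as to AC50: well mean pairwise spike train correlation integrated as AUC over recording days 5 to 12; potency fitted for loss of correlation relative to DMSO vehicle wells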
# Method in brief: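 Primary rat cortical neurons on PEI-coated 48-well MEA plates (16 electrodes/well) were exposed from plating day 0 through DIV12, with compound renewed at DIV5 and 9. Pairwise spike correlations were averaged per well; trapezoidal AUC across DIV5, 7, 9, 12.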
# [5] = UKN2_HCS_IMR90_neural_migration: University of Konstanz (UKN) Leist Lab Neural Crest Cell Migration Assay in human induced IMR90 Pluripotent Stem Cells (UKN2) (AID 2284204); details: actives raise or lower the signal
# Method in brief: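 High-content imaging of calcein-AM and Hoechst stained cells quantifies migration into a stopper-defined gap after 24 h compound exposure. Neural crest cells from IMR90 iPSC migrated 24 h in EGF/FGF N2-S medium before dosing; DMSO baseline.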
# [6] = IUF_NPC1b_proliferation_BrdU_72hr: Leibniz Research Institute for Environmental Medicine (IUF) 72-hour Neural Progenitor Cell Bromodeoxyuridine (BrdU) Proliferation Assay (NPC1b) (AID 2284207)
# Method in brief: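 Human fetal cortex-derived (GW 16-19) neural progenitor spheres, 0.25-0.35 mm, one per well in EGF/FGF proliferation medium, exposed to compound for 72 h at 37C, pH 7.2-7.6. BrdU incorporation over the final 16 h read by luminescence ELISA, relative to DMSO.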
# [7] = IUF_NPC1a_proliferation_area_72hr: Leibniz Research Institute for Environmental Medicine (IUF) 72-hour Neural Progenitor Cell Proliferation Area Assay (NPC1a) (AID 2284208)
# Method in brief: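 Spheres of 0.3 mm are plated singly in growth-factor medium and exposed from day 0. After three days at 37C and 5% CO2, sphere area is measured by phase contrast imaging, with activity referenced to DMSO.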
# [8] = IUF_NPC1_viability_72hr: Viability Assessment at 72 hours in the Leibniz Research Institute for Environmental Medicine (IUF) Neural Progenitor Cell Proliferation Assay (NPC1) (AID 2284209)
# Method in brief: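 Three-day continuous exposure of human neural progenitor spheres under EGF/FGF-driven proliferation; cell viability scored by alamar blue signal versus DMSO.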
# [9] = CCTE_Mundy_HCI_Cortical_Synap_Neur_Matur_NeuriteSpotCountPerNeuriteLength: CCTE's Synaptogenesis and Neurite Maturation Assay in rat cortical cells for Neurite Spot Count per Neurite Length, Mundy Lab (AID 2284210)
# Method in brief: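 Synaptophysin spots per unit neurite length, measured by automated imaging of MAP2/synaptophysin/Hoechst-stained neurons. Cultures from rat cortex received chemical at DIV 7 with media change through DIV 12; glial growth arrested by AraC at DIV 5; DMSO baseline.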
# [10] = CCTE_Mundy_HCI_Cortical_Synap_Neur_Matur_BPCount: CCTE's Synaptogenesis and Neurite Maturation Assay in rat cortical cells for Branch Point Count, Mundy Lab (AID 2284211)
# Method in brief: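 In this multiplexed morphology assay, cortical cells from rat receive chemicals at DIV 7 and are fixed at DIV 12, then immunostained and imaged; branch points are counted, with DMSO as baseline.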
# [11] = CCTE_Mundy_HCI_Cortical_NOG_NeuriteCount: CCTE's Neurite Outgrowth Assay in rat cortical cells for Neurite Count, Mundy Lab (AID 2284212);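 also: cells fixed about two days after chemical exposure began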
# Method in brief: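 Rat cortical primary cells; compound added 2 h post-plating, 1/10 dilution of working solution. Anti-betaIII-tubulin/AF488 ICC; ArrayScan neurite count vs DMSO.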
# [12] = CCTE_Mundy_HCI_Cortical_NOG_NeuriteLength: CCTE's Neurite Outgrowth Assay in rat cortical cells for Neurite Length, Mundy Lab (AID 2284213);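 as to AC50: neurites imaged about 48 to 50 h after chemical exposure began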
# Method in brief: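 First, rat primary cortical cells were plated and, 2 h later, given test chemical as a 1/10 dilution. Finally, βIII-tubulin immunostaining enabled automated imaging of neurite length.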
# [13] = CCTE_Mundy_HCI_Cortical_Synap_Neur_Matur_NeuriteLength: CCTE's Synaptogenesis and Neurite Maturation Assay in rat cortical cells for Neurite Length, Mundy Lab (AID 2284214)
# Method in brief: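 DMSO-normalised neurite length, from high-content imaging of anti-MAP2-stained rat cortical cells fixed at DIV 12. Glia were suppressed with AraC (DIV 5) before chemical exposure from DIV 7.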
# [14] = CCTE_Mundy_HCI_Cortical_Synap_Neur_Matur_NeuriteSpotCountPerNeuron: CCTE's Synaptogenesis and Neurite Maturation Assay in rat cortical cells for Neurite Spot Count per Neuron Count, Mundy Lab (AID 2284215)
# Method in brief: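 Rat cortical primary cultures; AraC DIV 5 to arrest glia; dosing + media change DIV 7; fixed DIV 12. Anti-MAP2/anti-synaptophysin, Hoechst nuclei; HCI puncta count per neuron, positive fitting direction vs DMSO.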
# [15] = CCTE_Mundy_HCI_Cortical_Synap_Neur_Matur_SynapseCount: CCTE's Synaptogenesis and Neurite Maturation Assay in rat cortical cells for Synapse Count, Mundy Lab (AID 2284218)
# Method in brief: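 Endpoint: synapses/neuron by HCI (synaptophysin puncta on MAP2-labelled neurites, Hoechst nuclei). Rat primary cortical cells, AraC DIV 5, dosed DIV 7, fixed DIV 12; DMSO negative control.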
# [16] = TAMU_PeakParms_SingleDonor1434_Chronotropy: Texas A&M University (TAMU) 1.5-hr Human Induced Pluripotent Stem Cell (iPSC)-derived Cardiomyocytes Calcium (Ca+2) Flux Assay for Cardiotoxicity: Chronotropy (changes in peak frequency) (AID 2284217); details: actives raise or lower the signal
# Method in brief: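 Beat rate, as mean Ca2+-flux peak frequency, was read from donor 1434 iPSC cardiomyocytes 90 min after exposure to 0.2–100 uM test chemical (0.5% DMSO). Wells that stopped beating were excluded; EC05 from bidirectional DMSO-referenced fitting.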
# [17] = CCTE_Mundy_HCI_hN2_NOG_NeuriteCount: CCTE's Neurite Outgrowth Assay in human hN2 cells for Neurite Count, Mundy Lab (AID 2284219; active = hit-call score of the fitted dose curve at least 0.9, where 1 is the maximum)
# Method in brief: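 In this morphology assay, hNP1-derived neurons received test chemical 2 h post-plating and were fixed two days later in warm paraformaldehyde/sucrose containing Hoechst 33342. Neurites, labelled by rabbit anti-βIII-tubulin (1:800) and Alexa Fluor-488 (1:500), were counted automatically.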
# [18] = CCTE_Mundy_HCI_hN2_NOG_NeuriteLength: CCTE's Neurite Outgrowth Assay in human hN2 cells for Neurite Length, Mundy Lab (AID 2284220; active = hit-call score of the fitted dose curve at least 0.9, where 1 is the maximum)
# Method in brief: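 Plate hNP1-derived neurons, then add chemical 2 h later as a 1/10 dilution. Stain with anti-βIII-tubulin then Alexa Fluor-488 secondary, and image automatically to measure neurite length.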
# [19] = CCTE_Mundy_HCI_hN2_NOG_NeuronCount: CCTE's Neurite Outgrowth Assay in human hN2 cells for Neuron Count, Mundy Lab (AID 2284221; active = hit-call score of the fitted dose curve at least 0.9, where 1 is the maximum)
# Method in brief: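 Read-out is the number of betaIII-tubulin-positive neurons imaged by automated high-content analysis, with DMSO as negative control.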
compound,measurement,setting,value
CC(C)N1C(=O)N(c2ccccc2)CSC1=NC(C)(C)C,outcome,[1],inactive
CS(=O)(=O)c1ccc(C(=O)C2C(=O)CCCC2=O)c([N+](=O)[O-])c1,outcome,[2],inactive
same,outcome,[3],inactive
same,outcome,[4],inactive
same,outcome,[5],inactive
same,outcome,[6],inactive
same,outcome,[7],inactive
same,outcome,[8],inactive
same,outcome,[9],inactive
same,outcome,[10],inactive
same,outcome,[11],inactive
same,outcome,[12],inactive
same,outcome,[13],inactive
same,outcome,[14],inactive
same,outcome,[15],inactive
OC(c1ccc(Cl)cc1)(c1ccc(Cl)cc1)C(Cl)(Cl)Cl,outcome,[1],inactive
CNC(=O)Oc1cccc2ccccc12,AC50,[2],15 µM (active)
same,outcome,[2],inactive
same,AC50,[3],8.41 µM (active) and 15 µM (active)
same,AC50,[4],12.8 µM (active)
same,outcome,[4],inactive
same,outcome,[6],inactive
same,outcome,[7],inactive
same,outcome,[8],inactive
same,outcome,[9],inactive
same,outcome,[10],inactive
same,outcome,[11],inactive
same,outcome,[12],inactive
same,outcome,[14],inactive
same,outcome,[16],inactive
same,outcome,[15],inactive
CCOC(=O)C(C)OC(=O)c1cc(Oc2ccc(C(F)(F)F)cc2Cl)ccc1[N+](=O)[O-] (configuration not stated),outcome,[2],inactive
same,outcome,[1],inactive
same,outcome,[3],inactive
same,outcome,[4],inactive
CC1(C)CCC(=Cc2ccc(Cl)cc2)C1(O)Cn1cncn1 (configuration not stated),outcome,[1],inactive
CC(C)(C)C(=O)C(Oc1ccc(Cl)cc1)n1cncn1 (configuration not stated),AC50,[2],38.6 µM (active)
same,outcome,[3],inactive
same,AC50,[4],41.6 µM (active)
same,outcome,[5],inactive
same,AC50,[6],513 nM (active)
same,outcome,[7],inactive
same,outcome,[8],inactive
same,outcome,[9],inactive
same,AC50,[10],9.82 µM (active)
same,outcome,[11],inactive
same,outcome,[12],inactive
same,AC50,[13],7.05 µM (active)
same,AC50,[14],7.48 µM (active)
same,AC50,[15],6.09 µM (active)
CC1(C)C(C(=O)OC(C#N)c2cccc(Oc3ccccc3)c2)C1(C)C (configuration not stated),AC50,[2],1.98 µM (active)
same,AC50,[3],1.01 µM (active)
same,AC50,[4],4.17 µM (active)
CC(C)C1(C)N=C(c2ncccc2C(=O)O)NC1=O (configuration not stated),outcome,[1],inactive
CCCCC(O)(Cn1cncn1)c1ccc(Cl)cc1Cl (configuration not stated),outcome,[1],inactive
CCOc1cc(C(C)(C)C)ccc1C1COC(c2c(F)cccc2F)=N1 (configuration not stated),outcome,[1],inactive
CO/N=C(/C1=NOCCO1)c1ccccc1Oc1ncnc(Oc2ccccc2Cl)c1F,AC50,[2],1.47 µM (active) and 2.27 µM (active)
same,AC50,[3],401 nM (active) and 924 nM (active)
same,AC50,[4],844 nM (active) and 1.02 µM (active)
same,outcome,[5],inactive
same,AC50,[6],142 nM (active)
same,outcome,[7],inactive
same,outcome,[8],inactive
same,AC50,[9],3.03 µM (active)
same,AC50,[10],7.61 µM (active)
same,AC50,[11],3.51 µM (active)
same,AC50,[12],2.74 µM (active)
same,AC50,[13],4.34 µM (active)
same,AC50,[14],2.16 µM (active)
same,AC50,[15],2.75 µM (active)
CC1(C)C(C=C(Cl)Cl)C1C(=O)OC(C#N)c1cccc(Oc2ccccc2)c1 (configuration not stated),outcome,[2],inactive
same,outcome,[1],inactive
same,AC50,[3],1.43 µM (active)
same,outcome,[3],inactive
same,AC50,[4],3.6 µM (active)
same,outcome,[4],inactive
same,outcome,[6],inactive
same,outcome,[7],inactive
same,outcome,[8],inactive
same,outcome,[9],inactive
same,AC50,[10],0.00451 µM (active)
same,outcome,[11],inactive
same,outcome,[12],inactive
same,outcome,[13],inactive
same,outcome,[14],inactive
same,outcome,[15],inactive
CCN(CC)c1nc(C)cc(OP(=S)(OC)OC)n1,AC50,[2],50 µM (active)
same,AC50,[3],21.8 µM (active)
same,AC50,[4],27.4 µM (active)
same,outcome,[9],inactive
same,AC50,[10],67.1 µM (active)
same,AC50,[11],79.4 µM (active)
same,AC50,[12],88.7 µM (active)
same,AC50,[13],78.6 µM (active)
same,AC50,[14],84.5 µM (active)
same,outcome,[15],inactive
same,AC50,[17],72.4 µM (active)
same,AC50,[18],60.7 µM (active)
same,AC50,[19],50 µM (active)
CS(=O)(=O)c1cc(C(F)(F)F)ccc1C(=O)c1cnoc1C1CC1,outcome,[3],inactive
same,outcome,[4],inactive
same,outcome,[5],inactive
same,outcome,[6],inactive
same,outcome,[7],inactive
same,outcome,[8],inactive
same,outcome,[9],inactive
same,outcome,[10],inactive
same,outcome,[11],inactive
same,outcome,[12],inactive
same,outcome,[13],inactive
same,outcome,[14],inactive
same,outcome,[15],inactive
O=C1C2CC=CCC2C(=O)N1SC(Cl)(Cl)Cl (configuration not stated),AC50,[2],16.1 µM (active) and 14.7 µM (active)
same,outcome,[3],inactive
same,AC50,[4],9.85 µM (active)
same,outcome,[16],inactive
Nc1c(Cl)c(F)nc(OCC(=O)O)c1Cl,outcome,[1],inactive
Cn1c(-c2ccccc2)cc(-c2ccccc2)[n+]1C,outcome,[1],inactive
CCCC(=NOCC)C1=C(O)CC(CC(C)SCC)CC1=O (configuration not stated),outcome,[1],inactive
COC(=O)N(C(=O)N1CO[C@@]2(C(=O)OC)Cc3cc(Cl)ccc3C2=N1)c1ccc(OC(F)(F)F)cc1,AC50,[2],2.98 µM (active)
same,outcome,[1],inactive
same,outcome,[3],inactive
same,AC50,[4],15 µM (active)
same,outcome,[5],inactive
same,AC50,[6],483 nM (active)
same,outcome,[7],inactive
same,outcome,[8],inactive
same,outcome,[9],inactive
same,outcome,[10],inactive
same,outcome,[11],inactive
same,outcome,[12],inactive
same,outcome,[13],inactive
same,outcome,[14],inactive
same,outcome,[15],inactive
O=C(Nc1ccccc1-c1ccc(Cl)cc1)c1cccnc1Cl,AC50,[2],77.7 µM (active)
same,outcome,[2],inactive
same,outcome,[1],inactive
same,AC50,[3],18.3 µM (active)
same,outcome,[3],inactive
same,AC50,[4],9.92 µM (active)
same,outcome,[4],inactive
same,outcome,[5],inactive
same,outcome,[6],inactive
same,outcome,[7],inactive
same,outcome,[8],inactive
same,outcome,[9],inactive
same,outcome,[10],inactive
same,outcome,[11],inactive
same,outcome,[12],inactive
same,outcome,[13],inactive
same,outcome,[14],inactive
same,outcome,[15],inactive
